Screens deposited in PubChem BioAssay by National Center for Advancing Translational Sciences (NCATS).
BCR signal inh – inhibitors of chronic active B-cell receptor signaling; ABC-DLBCL IkBa-CBG/CBR reporter, luminescence ratio, 4 h; Potency, µM (doses to about 46.1 µM), inactives show top-dose activity change, negative = inhibition, actives largely listed as inhibitors; 340,000 compounds, 0.05% hits; active = well fitted inhibition curve with a large enough effect in the signal ratio, with a control signal flat, not every such curve was filed as active; inconclusive = small, poorly fitted or top-dose-only effect, or effect the other way, or a change in a side signal; the % refers to the signal ratio;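 note: potency is the fitted concentration of half-maximal effect; plate controls were basal doxycycline-induced cells for no effect and cells given 10 µM MG132 for full effect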
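Compounds up to 46 uM were incubated four hours with TMD8 cells whose green CBG68 luciferase is fused to IkappaBalpha; red CBR luminescence normalised the signal, and concentration-effect curves were fitted to fusion, red and ratio data.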
SW480 rereplic – DNA re-replication induction in SW480 cells. SW480 DNA re-replication, Hoechst DNA content imaging, 48 h. Potency, µM (titrated, usually from 46.1 µM), for inactives: at the top dose re-replication activation, usual class: activators. 340,000 compounds, 1.8% hits. AID 624297; note: potency is the fitted concentration of half-maximal effect; % of control where 0% means no effect; nearly all actives have a fitted effect of over 55% in size
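Image-based read-out: total Hoechst fluorescence of nuclei (405 nm excitation, 500-530 nm emission), with hits raising the fraction of high-intensity nuclei. SW480 colon cells incubated 48 hr with compounds at 37 C.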
DT40 TDP1 no CPT – qHTS for Inhibitors of human tyrosyl-DNA phosphodiesterase 1 (TDP1): qHTS in cells in absence of CPT; DT40 Tdp1-/- hTDP1 cells, no CPT, ATP luminescence, 48 h; Potency, µM (series often up to 46.2 µM), without a hit: at the highest dose activity change, negative = growth inhibition, most hits filed as inhibitors; 420,000 compounds, 15% hits; AID 686978, 2013; note: potency is the fitted concentration of half-maximal effect; % is set by controls: 0 for no effect and ±100 for the full control effect; nearly all actives have a fitted effect of over 55% in size
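No-CPT arm: Tdp1-/-;hTDP1 DT40 cells (400/well) plus compounds, incubated ≥48 hr at 37 °C. Readout CellTiter-Glo luminescence.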
DT40 TDP1 CPT – growth inhibition of DT40 Tdp1-/-;hTDP1 cells with camptothecin (screen for TDP1 inhibitors); chicken DT40 Tdp1-/-;hTDP1 cells + 20 nM CPT, ATP luminescence, 48 h; 420,000 compounds, 12% hits; Potency, µM (series often up to 46.2 µM), for the others: at the top dose activity change, negative = growth inhibition, usual class: inhibitors; AID 686979; note: potency is the fitted concentration of half-maximal effect; % is set by controls: 0 for no effect and ±100 for the full control effect; nearly all actives have a fitted effect of over 55% in size
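Cell growth measured by CellTiter-Glo luminescence after a minimum 48 h, 37 C compound exposure with 20 nM CPT in Tdp1-knockout DT40 cells stably expressing hTDP1, seeded 400/well; qHTS titration format.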
MCF10A rereplic – DNA re-replication induction in MCF 10a cells; MCF 10A DNA re-replication, Hoechst nuclear intensity, 48 h; Potency, µM (titrated, usually from 46.1 µM), for inactives: at the top dose activity, positive = re-replication, usual class: activators; 350,000 compounds, 2.9% hits; AID 624296; note: potency is the fitted concentration of half-maximal effect; % of control where 0% means no effect; nearly all actives have a fitted effect of over 50% in size
IL-1B inflam inh – inflammasome signaling inhibition, IL-1 beta readout; AID 743279; THP-1 LPS/ATP IL-1B secretion, AlphaLISA, 16 h; hits give low values; 360,000 compounds, 4.7% hits; activity change, % at 57.5 µM; in the data active = activity change below about -50%; inconclusive = mostly about -30% to -49%; note: % is set by controls: 0 for no effect and ±100 for the full control effect
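THP-1 cells pretreated 1 hr with compounds (up to 57.5 uM final), then stimulated with LPS (250 ng/mL final) plus ATP (1.25 mM final); secreted IL-1B measured by AlphaLISA after 16 hr, decreased signal indicating inhibition.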
An asterisk follows results filed as active; ! = not active in a repeat; [ ] = another dose, or the depositor's remark. Only some compounds are listed: those with a hit (about 19% of all), similar ones and a draw of the others. Unless noted, calls come from the whole dose curve; as a rule, active = well fitted curve in the direction sought with a large enough effect; inconclusive = small, poorly fitted or top-dose-only effect, or another doubt; inactive = no such curve, though single readings can be large; an effect the other way counts as inactive or inconclusive.

Screening O=C(COc1ccccc1)NCC(c1cccs1)S(=O)(=O)c1ccc(Cl)cc1 (configuration not stated) returned BCR signal inh inconclusive, DT40 TDP1 no CPT 23µM* and DT40 TDP1 CPT inconclusive.
For Cc1nn(CC(=O)N(C)C2(C#N)CCCCC2)c(C)c1[N+](=O)[O-] the results were BCR signal inh -1%, SW480 rereplic -5%, DT40 TDP1 no CPT 5%, DT40 TDP1 CPT 3%, MCF10A rereplic 1% and IL-1B inflam inh 5.
Screening CCCNC(=O)[C@@H]1CCCN1C(=O)[C@@H]1Cc2ccccc2CN1 returned BCR signal inh -2%, SW480 rereplic -7%, DT40 TDP1 no CPT inconclusive, DT40 TDP1 CPT 10%, MCF10A rereplic -3% and IL-1B inflam inh 21.
`COc1ccc(OC)c(NC(=O)C2C3C=CC(C3)C2C(=O)NCc2cccnc2)c1` (configuration not stated) gave BCR signal inh inconclusive, SW480 rereplic -6%, DT40 TDP1 no CPT 10%, DT40 TDP1 CPT 7%, MCF10A rereplic 10% and IL-1B inflam inh 12.
Screening COCCN(Cc1nc2ccccc2c(=O)[nH]1)C(=O)COc1cccc(C(C)=O)c1 returned BCR signal inh 3%, SW480 rereplic -4%, DT40 TDP1 no CPT -6%, DT40 TDP1 CPT -11%, MCF10A rereplic -2% and IL-1B inflam inh 2.
Screening O=C(/C=C/c1ccc(S(=O)(=O)N2CCOCC2)cc1)NCc1ccccc1F returned BCR signal inh 0%, SW480 rereplic 7%, DT40 TDP1 no CPT -16%, DT40 TDP1 CPT inconclusive, MCF10A rereplic 23% and IL-1B inflam inh -15.
Cc1cccc(-c2nnc(SCc3cc(=O)c4cccc(Cl)c4[nH]3)n2C)c1 was read as DT40 TDP1 no CPT 16µM* and DT40 TDP1 CPT 23µM*.
Screening Cc1cc(NCCCOC(C)C)n2c(nc3ccccc32)c1C#N returned BCR signal inh 7%, SW480 rereplic 5%, DT40 TDP1 no CPT 26µM*, DT40 TDP1 CPT inconclusive, MCF10A rereplic inconclusive and IL-1B inflam inh -7.
`O=C(COc1ccccc1F)N1CCN(S(=O)(=O)/C=C/c2ccccc2)CC1` gave BCR signal inh 0%, SW480 rereplic -87%, DT40 TDP1 no CPT inconclusive, DT40 TDP1 CPT -5%, MCF10A rereplic 9% and IL-1B inflam inh -7.
Screening CCc1ccc(-c2cc(C)no2)cc1S(=O)(=O)N1CCC(C)CC1 returned BCR signal inh 1%, SW480 rereplic -2%, DT40 TDP1 no CPT 23µM*, DT40 TDP1 CPT inconclusive, MCF10A rereplic 26% and IL-1B inflam inh 39.
COc1ccc(CNC(=O)c2c(O)nc3c(C)cccn3c2=O)cc1 was read as DT40 TDP1 no CPT 12µM* and DT40 TDP1 CPT inconclusive.
For Cc1ccc(CNc2ncnc3c2c(-c2ccccc2)cn3-c2ccccc2)cc1 the results were BCR signal inh 24%, DT40 TDP1 no CPT -88% and DT40 TDP1 CPT inconclusive.
Screening c1ccc(Cn2c(-c3cccs3)nc3nc4ccccc4nc32)cc1 returned BCR signal inh 2%.
COCCn1c(=O)c(-c2cccs2)nc2cnc(Oc3ccc(OC)cc3)nc21 was read as DT40 TDP1 no CPT 26µM* and DT40 TDP1 CPT inconclusive.
O=C(c1cc(COc2ccc(F)cc2F)on1)N1C[C@H]2CC[C@H]1C2 was read as BCR signal inh 0%, SW480 rereplic 0%, DT40 TDP1 no CPT inconclusive, DT40 TDP1 CPT inconclusive, MCF10A rereplic 3% and IL-1B inflam inh -18.
N#Cc1cccnc1N1CCN(C(c2ccnc3ccccc23)c2nnnn2-c2ccc3c(c2)OCCO3)CC1 (configuration not stated) was read as DT40 TDP1 no CPT inconclusive, DT40 TDP1 CPT inconclusive and IL-1B inflam inh -12.
For COC(=O)CC1=C(C(=O)OC)[C@@H](c2ccccc2[N+](=O)[O-])C(C#N)=C(N)O1 the results were BCR signal inh inconclusive, SW480 rereplic 1%, DT40 TDP1 no CPT -7%, DT40 TDP1 CPT 3%, MCF10A rereplic 16% and IL-1B inflam inh -2.
`Cc1ccc(C)c(Cn2cnc3ccccc3c2=O)c1` gave DT40 TDP1 no CPT inconclusive and DT40 TDP1 CPT -2%.
`CCN1CCN(c2nc3c(C)cccn3c(=O)c2/C=C(\C#N)C(=O)NC)CC1` gave BCR signal inh 1%, SW480 rereplic 7%, DT40 TDP1 no CPT 0%, DT40 TDP1 CPT 22%, MCF10A rereplic 5.8µM* and IL-1B inflam inh -9.
For Cc1ccccc1NC(=O)Nc1nc(C(N)C2CCCCC2)cs1 (configuration not stated) the results were DT40 TDP1 no CPT inconclusive, DT40 TDP1 CPT 23µM* and IL-1B inflam inh -54*.
CC(=O)N1CCC(N(Cc2ccco2)C(=O)Nc2cccc(C)c2)CC1 was read as DT40 TDP1 no CPT inconclusive and DT40 TDP1 CPT 1%.
For CCNC(=O)C1CCCN(C(=O)c2cccs2)CC1 (configuration not stated) the results were DT40 TDP1 no CPT 12%, DT40 TDP1 CPT 3% and IL-1B inflam inh 2.
For CCCn1c2ccccc2c2nnc(SC(CC)C(=O)Nc3cc(C)on3)nc21 (configuration not stated) the results were BCR signal inh 5%, SW480 rereplic 3%, DT40 TDP1 no CPT 29µM*, DT40 TDP1 CPT inconclusive, MCF10A rereplic 7% and IL-1B inflam inh inconclusive.
`CCc1ccc(NC(=O)CSc2nc3ccccc3c(=O)n2CCCN2CCC(C)CC2)cc1` gave BCR signal inh -2%, SW480 rereplic 9%, DT40 TDP1 no CPT 23µM*, DT40 TDP1 CPT inconclusive, MCF10A rereplic inconclusive and IL-1B inflam inh -100*.
CCC(=O)c1ccc(OCC(=O)Nc2ccccc2N2CCOCC2)cc1 was read as BCR signal inh -1%, SW480 rereplic inconclusive, DT40 TDP1 no CPT inconclusive, DT40 TDP1 CPT inconclusive, MCF10A rereplic -2% and IL-1B inflam inh -1.
Screening Nc1nc(-c2ccco2)nn1S(=O)(=O)c1ccc(Cl)cc1 returned BCR signal inh -3%, SW480 rereplic -4%, DT40 TDP1 no CPT -23%, DT40 TDP1 CPT -15%, MCF10A rereplic -3% and IL-1B inflam inh -8.
Screening NCCC[C@H](N)C(=O)O returned DT40 TDP1 no CPT 3% and DT40 TDP1 CPT 5%.
